Assay in all cases: DAPPL (digital affinity profiling via proximity ligation, sequencing); 10 mM Tris-HCl pH 7.5, 50 mM NaCl, 1 mM DTT, 4% glycerol, room temperature, 30 min; GST-TFs on glutathione beads, 16-mer random dsDNA library, 0.1% formaldehyde crosslink after washing; high values mean tight binding
In assay [1] the target is T1, FLI1 (Homo sapiens, UniProt Q01543 1-452).
T1 sequence: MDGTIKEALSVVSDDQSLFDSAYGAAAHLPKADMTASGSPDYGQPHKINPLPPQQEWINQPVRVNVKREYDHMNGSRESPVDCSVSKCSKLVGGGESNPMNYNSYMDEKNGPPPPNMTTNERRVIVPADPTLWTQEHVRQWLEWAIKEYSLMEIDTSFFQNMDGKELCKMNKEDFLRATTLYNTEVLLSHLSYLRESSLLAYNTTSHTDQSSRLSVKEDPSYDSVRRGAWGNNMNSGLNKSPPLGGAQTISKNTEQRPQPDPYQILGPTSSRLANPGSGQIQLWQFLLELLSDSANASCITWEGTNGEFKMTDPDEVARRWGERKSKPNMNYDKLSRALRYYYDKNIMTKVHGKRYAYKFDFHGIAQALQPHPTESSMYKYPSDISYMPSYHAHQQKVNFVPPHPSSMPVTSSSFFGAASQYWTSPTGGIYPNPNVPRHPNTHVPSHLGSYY
To be noted: protein: recombinant; tags: N-terminal GST; dsDNA, one strand shown. In a few lines: (§1)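 The binding signal reported is, for every hexamer, its read frequency for a factor over its read frequency for the tag-only sample. Reads came from pools of yeast-expressed, GST-fused human transcription factors on glutathione beads, barcoded with DNA and mixed with that sample, which were incubated with 200 nmole of a random double-stranded 16-mer DNA library in Tris/NaCl/DTT/glycerol buffer at room temperature for 30 min. After washing, the pools were crosslinked with 0.1% formaldehyde, proximity-ligated with BsaI/T4 ligase for 1 h at 37 °C, PCR-amplified and sequenced on an Illumina NextSeq500.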

The target in assay [2] is T2, ELK1 (Homo sapiens, UniProt P19419 1-428).
T2 sequence: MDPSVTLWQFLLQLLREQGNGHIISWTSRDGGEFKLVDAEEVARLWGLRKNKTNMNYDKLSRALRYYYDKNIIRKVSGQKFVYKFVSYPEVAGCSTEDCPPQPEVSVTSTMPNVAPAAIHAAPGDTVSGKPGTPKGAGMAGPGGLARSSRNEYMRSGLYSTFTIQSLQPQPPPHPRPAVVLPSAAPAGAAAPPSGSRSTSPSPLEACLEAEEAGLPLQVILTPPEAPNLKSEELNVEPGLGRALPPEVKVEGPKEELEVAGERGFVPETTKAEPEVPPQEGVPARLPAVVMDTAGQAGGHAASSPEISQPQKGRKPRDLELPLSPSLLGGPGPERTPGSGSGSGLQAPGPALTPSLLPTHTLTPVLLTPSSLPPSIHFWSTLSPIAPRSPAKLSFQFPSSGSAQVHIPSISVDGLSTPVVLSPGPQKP
The conditions noted are these: protein: recombinant; tags: N-terminal GST; dsDNA, one strand shown. The essentials:
as §1

The target in assay [3] is T3, GABPA (Homo sapiens, UniProt Q06546 1-454).
T3 sequence: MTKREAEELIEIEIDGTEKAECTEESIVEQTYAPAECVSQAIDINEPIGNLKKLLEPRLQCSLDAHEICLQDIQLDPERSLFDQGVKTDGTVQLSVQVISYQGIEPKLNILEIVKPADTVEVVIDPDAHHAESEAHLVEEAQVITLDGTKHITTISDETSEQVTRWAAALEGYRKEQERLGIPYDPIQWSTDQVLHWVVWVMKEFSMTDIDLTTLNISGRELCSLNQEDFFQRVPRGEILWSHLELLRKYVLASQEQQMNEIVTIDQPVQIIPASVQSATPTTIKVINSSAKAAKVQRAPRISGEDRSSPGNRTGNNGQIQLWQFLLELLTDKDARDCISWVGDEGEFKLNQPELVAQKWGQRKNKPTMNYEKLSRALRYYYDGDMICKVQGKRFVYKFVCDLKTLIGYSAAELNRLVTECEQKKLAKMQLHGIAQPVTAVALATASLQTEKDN
The conditions noted are these: protein: recombinant; tags: N-terminal GST; dsDNA, one strand shown. In a few lines: as §1

Assay [4] deals with T4, ERG (Homo sapiens, UniProt P11308 1-479).
T4 sequence: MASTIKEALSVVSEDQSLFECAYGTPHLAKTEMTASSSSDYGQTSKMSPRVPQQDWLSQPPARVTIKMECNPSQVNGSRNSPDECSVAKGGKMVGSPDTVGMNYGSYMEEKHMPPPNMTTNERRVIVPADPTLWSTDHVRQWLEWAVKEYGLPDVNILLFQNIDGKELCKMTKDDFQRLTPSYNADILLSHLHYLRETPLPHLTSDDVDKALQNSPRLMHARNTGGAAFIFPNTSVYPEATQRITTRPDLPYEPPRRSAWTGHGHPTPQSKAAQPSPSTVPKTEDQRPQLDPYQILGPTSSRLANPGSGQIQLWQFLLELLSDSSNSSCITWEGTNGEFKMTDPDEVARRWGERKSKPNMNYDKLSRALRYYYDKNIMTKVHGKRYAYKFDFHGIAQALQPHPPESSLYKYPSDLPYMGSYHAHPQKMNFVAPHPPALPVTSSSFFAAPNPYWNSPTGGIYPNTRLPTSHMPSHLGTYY
The conditions noted are these: protein: recombinant; tags: N-terminal GST; dsDNA, one strand shown. The essentials: as §1

The target in assay [5] is ELF1 (Homo sapiens, UniProt P32519 1-619). The conditions noted are these: protein: recombinant; tags: N-terminal GST; dsDNA, one strand shown. In a few lines: as §1
ELF1, sequence (P32519 whole entry): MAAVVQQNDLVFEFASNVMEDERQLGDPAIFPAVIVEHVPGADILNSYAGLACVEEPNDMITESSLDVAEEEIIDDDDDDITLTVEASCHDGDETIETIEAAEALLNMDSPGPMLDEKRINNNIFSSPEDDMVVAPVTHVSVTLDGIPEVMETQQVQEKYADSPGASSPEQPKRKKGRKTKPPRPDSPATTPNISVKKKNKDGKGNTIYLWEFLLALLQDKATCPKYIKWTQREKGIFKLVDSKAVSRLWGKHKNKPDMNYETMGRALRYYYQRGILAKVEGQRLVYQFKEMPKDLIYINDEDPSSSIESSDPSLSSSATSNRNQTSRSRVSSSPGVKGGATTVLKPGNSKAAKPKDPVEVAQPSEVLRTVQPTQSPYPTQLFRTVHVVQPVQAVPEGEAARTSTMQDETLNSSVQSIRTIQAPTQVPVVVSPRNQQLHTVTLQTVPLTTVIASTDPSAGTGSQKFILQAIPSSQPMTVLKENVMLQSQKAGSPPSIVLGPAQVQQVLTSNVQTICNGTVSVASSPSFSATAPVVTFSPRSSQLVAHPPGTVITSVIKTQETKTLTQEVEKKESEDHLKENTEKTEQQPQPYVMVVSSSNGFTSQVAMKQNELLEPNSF
In assay [6] the target is T5, EHF (Homo sapiens, UniProt Q9NZC4 1-300).
T5 sequence: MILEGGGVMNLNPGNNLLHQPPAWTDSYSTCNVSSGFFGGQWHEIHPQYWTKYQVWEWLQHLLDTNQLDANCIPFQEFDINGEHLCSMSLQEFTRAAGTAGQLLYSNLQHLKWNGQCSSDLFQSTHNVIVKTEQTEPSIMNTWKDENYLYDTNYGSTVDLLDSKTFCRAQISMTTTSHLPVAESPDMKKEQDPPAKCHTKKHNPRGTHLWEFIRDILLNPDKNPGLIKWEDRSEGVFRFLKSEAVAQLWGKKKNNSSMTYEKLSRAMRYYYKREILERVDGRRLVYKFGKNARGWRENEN
The conditions noted are these: protein: recombinant; tags: N-terminal GST; dsDNA, one strand shown. The essentials: as §1

Assay [7] has as its target SPI1 (Homo sapiens, UniProt P17947 1-270). To be noted: protein: recombinant; tags: N-terminal GST; dsDNA, one strand shown. The essentials:
as §1

Assay [8] addresses SPIB (Homo sapiens, UniProt Q01892 1-262). The conditions noted are these: protein: recombinant; tags: N-terminal GST; dsDNA, one strand shown. In a few lines:
as §1

Assay [9] deals with T6, ELK3 (Homo sapiens, UniProt P41970 1-407).
T6 sequence: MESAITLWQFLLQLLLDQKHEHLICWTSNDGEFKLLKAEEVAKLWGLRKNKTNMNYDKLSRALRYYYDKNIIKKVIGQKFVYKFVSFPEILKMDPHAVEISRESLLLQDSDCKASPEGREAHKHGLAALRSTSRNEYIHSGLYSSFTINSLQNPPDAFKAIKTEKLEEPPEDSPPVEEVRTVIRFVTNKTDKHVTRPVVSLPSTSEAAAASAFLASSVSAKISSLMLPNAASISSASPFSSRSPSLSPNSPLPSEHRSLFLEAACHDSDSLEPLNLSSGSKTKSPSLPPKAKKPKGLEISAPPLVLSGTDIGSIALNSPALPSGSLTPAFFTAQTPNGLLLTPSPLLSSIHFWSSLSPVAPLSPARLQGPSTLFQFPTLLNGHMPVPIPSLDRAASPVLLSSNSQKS
To be noted: protein: recombinant; tags: N-terminal GST; dsDNA, one strand shown. The essentials:
as §1

Assay [10] addresses T7, FEV (Homo sapiens, UniProt Q99581 1-238).
T7 sequence: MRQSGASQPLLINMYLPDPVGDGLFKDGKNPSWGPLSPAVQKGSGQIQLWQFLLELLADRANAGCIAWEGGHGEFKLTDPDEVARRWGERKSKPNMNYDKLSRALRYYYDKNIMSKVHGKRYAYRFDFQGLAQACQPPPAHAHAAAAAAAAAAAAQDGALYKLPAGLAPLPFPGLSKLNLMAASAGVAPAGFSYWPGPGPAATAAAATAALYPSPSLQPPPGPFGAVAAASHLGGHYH
To be noted: protein: recombinant; tags: N-terminal GST; dsDNA, one strand shown. The essentials:
as §1

For assay [11], the target named is ETV5 (Homo sapiens, UniProt P41161 1-510). To be noted: protein: recombinant; tags: N-terminal GST; dsDNA, one strand shown. In a few lines:
as §1

Assay [12] has as its target HSF1 (Homo sapiens, UniProt Q00613 1-529). To be noted: protein: recombinant; tags: N-terminal GST; chain copies: 3; dsDNA, one strand shown. The essentials:
as §1

Assay [13] concerns the target T8, SPIC (Homo sapiens, UniProt Q8N5J4 1-248).
T8 sequence: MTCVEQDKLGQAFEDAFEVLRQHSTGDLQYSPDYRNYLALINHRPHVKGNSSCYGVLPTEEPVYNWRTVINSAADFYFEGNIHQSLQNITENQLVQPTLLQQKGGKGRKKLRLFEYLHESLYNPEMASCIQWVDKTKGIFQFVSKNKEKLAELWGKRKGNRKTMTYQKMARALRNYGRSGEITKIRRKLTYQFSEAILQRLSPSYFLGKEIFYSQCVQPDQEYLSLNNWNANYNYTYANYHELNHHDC
To be noted: protein: recombinant; tags: N-terminal GST; dsDNA, one strand shown. The essentials: as §1

In assay [14] the target is ELF4 (Homo sapiens, UniProt Q99607 1-663). The conditions noted are these: protein: recombinant; tags: N-terminal GST; dsDNA, one strand shown. The essentials: as §1
ELF4, sequence (Q99607 whole entry): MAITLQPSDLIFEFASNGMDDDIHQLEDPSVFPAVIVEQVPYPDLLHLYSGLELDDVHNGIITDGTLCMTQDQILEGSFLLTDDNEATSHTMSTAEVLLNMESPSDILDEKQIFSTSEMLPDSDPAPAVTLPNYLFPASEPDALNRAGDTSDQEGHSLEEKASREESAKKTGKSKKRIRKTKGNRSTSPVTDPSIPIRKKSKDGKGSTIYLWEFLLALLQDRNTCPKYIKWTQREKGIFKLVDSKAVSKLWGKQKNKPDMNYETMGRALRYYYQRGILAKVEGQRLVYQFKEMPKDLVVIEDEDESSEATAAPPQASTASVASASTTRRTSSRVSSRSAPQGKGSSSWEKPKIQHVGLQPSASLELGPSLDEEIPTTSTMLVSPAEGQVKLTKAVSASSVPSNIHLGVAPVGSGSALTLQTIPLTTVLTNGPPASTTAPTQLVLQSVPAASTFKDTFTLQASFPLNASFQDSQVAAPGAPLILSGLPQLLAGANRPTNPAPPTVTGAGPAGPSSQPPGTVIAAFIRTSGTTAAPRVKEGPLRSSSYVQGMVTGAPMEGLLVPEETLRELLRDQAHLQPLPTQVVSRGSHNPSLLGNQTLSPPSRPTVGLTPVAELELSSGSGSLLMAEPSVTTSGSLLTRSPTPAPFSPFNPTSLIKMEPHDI
Assay [15] addresses T9, ELK4 (Homo sapiens, UniProt P28324-2 1-405).
T9 sequence: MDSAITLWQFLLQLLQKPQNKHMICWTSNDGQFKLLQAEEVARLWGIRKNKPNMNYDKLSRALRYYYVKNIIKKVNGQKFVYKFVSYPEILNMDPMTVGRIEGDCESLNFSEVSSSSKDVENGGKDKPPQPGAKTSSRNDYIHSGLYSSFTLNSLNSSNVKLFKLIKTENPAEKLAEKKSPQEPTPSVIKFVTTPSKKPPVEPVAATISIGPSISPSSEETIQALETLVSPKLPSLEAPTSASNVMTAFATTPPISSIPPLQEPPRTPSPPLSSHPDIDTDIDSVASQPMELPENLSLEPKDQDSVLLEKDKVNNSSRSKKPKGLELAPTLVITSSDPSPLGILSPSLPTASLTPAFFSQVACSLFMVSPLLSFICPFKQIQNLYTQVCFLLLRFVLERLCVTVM
The conditions noted are these: protein: recombinant; tags: N-terminal GST; dsDNA, one strand shown. The essentials: as §1

Assay [16] addresses T10, ETV2 (Homo sapiens, UniProt O00321 1-342).
T10 sequence: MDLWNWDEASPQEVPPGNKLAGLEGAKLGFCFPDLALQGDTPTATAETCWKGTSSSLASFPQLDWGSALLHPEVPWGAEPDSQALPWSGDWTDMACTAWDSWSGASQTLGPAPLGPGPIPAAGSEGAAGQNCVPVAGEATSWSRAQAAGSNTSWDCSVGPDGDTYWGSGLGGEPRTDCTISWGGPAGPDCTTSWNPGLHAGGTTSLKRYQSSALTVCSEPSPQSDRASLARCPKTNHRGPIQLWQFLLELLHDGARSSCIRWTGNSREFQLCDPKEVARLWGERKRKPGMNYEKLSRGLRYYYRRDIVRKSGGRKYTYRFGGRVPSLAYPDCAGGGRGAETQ
To be noted: protein: recombinant; tags: N-terminal GST; dsDNA, one strand shown. The essentials: as §1

Assay [17] addresses T11, ELF3 (Homo sapiens, UniProt P78545 1-371).
T11 sequence: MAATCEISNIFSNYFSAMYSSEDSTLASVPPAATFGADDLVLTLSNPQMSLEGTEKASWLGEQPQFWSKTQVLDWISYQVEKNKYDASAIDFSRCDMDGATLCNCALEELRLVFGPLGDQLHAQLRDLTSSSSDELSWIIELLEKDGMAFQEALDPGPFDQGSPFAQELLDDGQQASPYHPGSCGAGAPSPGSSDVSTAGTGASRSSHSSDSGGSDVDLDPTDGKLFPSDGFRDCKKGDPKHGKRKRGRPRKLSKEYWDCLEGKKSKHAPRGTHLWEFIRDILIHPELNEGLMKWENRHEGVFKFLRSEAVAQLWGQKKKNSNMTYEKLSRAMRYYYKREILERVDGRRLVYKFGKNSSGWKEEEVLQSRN
To be noted: protein: recombinant; tags: N-terminal GST; dsDNA, one strand shown. The essentials:
as §1

The target in assay [18] is CRX (Homo sapiens, UniProt O43186 1-299). To be noted: protein: recombinant; tags: N-terminal GST; dsDNA, one strand shown. In a few lines: as §1
CRX, sequence (O43186 whole entry): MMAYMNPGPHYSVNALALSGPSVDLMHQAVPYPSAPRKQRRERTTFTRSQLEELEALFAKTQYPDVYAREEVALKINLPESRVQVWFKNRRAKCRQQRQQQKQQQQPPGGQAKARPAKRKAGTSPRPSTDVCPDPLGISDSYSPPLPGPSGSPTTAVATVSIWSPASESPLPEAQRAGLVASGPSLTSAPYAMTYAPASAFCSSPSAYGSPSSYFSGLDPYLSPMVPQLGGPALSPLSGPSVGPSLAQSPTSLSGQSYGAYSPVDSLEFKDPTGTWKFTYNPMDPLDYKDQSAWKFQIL
For assay [19], the target named is ETV1 (Homo sapiens, UniProt P50549 1-477). The conditions noted are these: protein: recombinant; tags: N-terminal GST; dsDNA, one strand shown. The essentials: as §1
ETV1, sequence (P50549 whole entry): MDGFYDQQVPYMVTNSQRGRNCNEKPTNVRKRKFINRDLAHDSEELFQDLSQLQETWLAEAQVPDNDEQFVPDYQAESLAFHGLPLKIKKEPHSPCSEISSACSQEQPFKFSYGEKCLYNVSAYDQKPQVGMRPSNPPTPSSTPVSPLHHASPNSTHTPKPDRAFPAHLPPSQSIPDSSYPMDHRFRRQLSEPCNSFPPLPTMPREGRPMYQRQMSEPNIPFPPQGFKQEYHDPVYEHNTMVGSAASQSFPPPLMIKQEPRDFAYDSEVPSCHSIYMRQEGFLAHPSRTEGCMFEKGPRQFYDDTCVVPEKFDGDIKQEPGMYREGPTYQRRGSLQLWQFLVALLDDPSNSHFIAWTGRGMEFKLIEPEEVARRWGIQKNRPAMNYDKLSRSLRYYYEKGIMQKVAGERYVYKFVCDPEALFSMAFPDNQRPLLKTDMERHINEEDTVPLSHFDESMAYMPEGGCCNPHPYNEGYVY

HSF1, sequence (Q00613 whole entry): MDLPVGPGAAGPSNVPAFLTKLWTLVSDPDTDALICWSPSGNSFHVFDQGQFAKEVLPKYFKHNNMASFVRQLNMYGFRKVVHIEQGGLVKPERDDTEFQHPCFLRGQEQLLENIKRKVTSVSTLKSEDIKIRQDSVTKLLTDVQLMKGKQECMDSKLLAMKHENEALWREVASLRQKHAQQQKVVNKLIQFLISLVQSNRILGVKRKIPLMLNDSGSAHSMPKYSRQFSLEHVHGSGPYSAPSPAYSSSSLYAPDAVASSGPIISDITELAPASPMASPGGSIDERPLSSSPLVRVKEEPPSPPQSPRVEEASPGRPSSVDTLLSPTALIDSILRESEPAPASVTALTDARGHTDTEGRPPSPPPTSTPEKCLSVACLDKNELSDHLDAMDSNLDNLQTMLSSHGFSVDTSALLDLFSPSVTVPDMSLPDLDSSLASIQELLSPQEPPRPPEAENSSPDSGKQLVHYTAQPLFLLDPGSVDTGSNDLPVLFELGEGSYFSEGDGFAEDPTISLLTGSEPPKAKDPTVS
ETV5, sequence (P41161 whole entry): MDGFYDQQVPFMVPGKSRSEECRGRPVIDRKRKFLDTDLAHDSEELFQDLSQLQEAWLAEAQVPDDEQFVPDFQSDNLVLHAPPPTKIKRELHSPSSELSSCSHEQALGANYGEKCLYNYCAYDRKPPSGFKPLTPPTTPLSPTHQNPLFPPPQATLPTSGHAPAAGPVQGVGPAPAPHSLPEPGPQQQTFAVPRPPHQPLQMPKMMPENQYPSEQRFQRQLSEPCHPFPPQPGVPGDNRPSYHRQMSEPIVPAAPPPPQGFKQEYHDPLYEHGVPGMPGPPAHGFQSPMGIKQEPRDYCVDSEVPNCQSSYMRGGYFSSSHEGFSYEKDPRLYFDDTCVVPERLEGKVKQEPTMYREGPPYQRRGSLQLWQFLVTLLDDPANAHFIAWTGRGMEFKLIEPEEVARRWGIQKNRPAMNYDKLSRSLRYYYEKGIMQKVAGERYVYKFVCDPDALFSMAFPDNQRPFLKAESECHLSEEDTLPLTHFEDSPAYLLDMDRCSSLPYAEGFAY
SPIB, sequence (Q01892 whole entry): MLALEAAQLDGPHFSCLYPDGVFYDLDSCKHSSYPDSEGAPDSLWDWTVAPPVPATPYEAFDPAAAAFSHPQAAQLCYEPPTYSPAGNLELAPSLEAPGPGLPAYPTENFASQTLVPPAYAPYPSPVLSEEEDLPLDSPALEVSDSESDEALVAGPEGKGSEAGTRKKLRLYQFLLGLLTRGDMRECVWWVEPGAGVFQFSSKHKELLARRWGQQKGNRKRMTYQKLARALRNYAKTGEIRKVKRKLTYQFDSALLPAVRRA

With GAATCC, the binding signal in assay [1] is 1.15 fold enrichment (6-mer frequency, TF over GST control); in assay [2], 1.09 fold enrichment (6-mer frequency, TF over GST control); in [3], 1.08 fold enrichment (6-mer frequency, TF over GST control); in assay [4], 1.18 fold enrichment (6-mer frequency, TF over GST control); in assay [5], 1.13 fold enrichment (6-mer frequency, TF over GST control); in assay [6], 1.14 fold enrichment (6-mer frequency, TF over GST control). In addition, the binding signal is 1.14 fold enrichment (6-mer frequency, TF over GST control) in [7]; 1.11 fold enrichment (6-mer frequency, TF over GST control) in assay [8]; 1.08 fold enrichment (6-mer frequency, TF over GST control) in [9]; 1.13 fold enrichment (6-mer frequency, TF over GST control) in assay [10]; 1.17 fold enrichment (6-mer frequency, TF over GST control) in [11]; 1.21 fold enrichment (6-mer frequency, TF over GST control) in assay [12]. For the same sequence, the binding signal in [13] was 1.1 fold enrichment (6-mer frequency, TF over GST control); in assay [14], 1.12 fold enrichment (6-mer frequency, TF over GST control); in assay [15] it was 1.19 fold enrichment (6-mer frequency, TF over GST control); in assay [16], 1.09 fold enrichment (6-mer frequency, TF over GST control); in assay [17], 1.02 fold enrichment (6-mer frequency, TF over GST control); in assay [18] it was 1.19 fold enrichment (6-mer frequency, TF over GST control). Also, the binding signal in assay [19] is 1.13 fold enrichment (6-mer frequency, TF over GST control).

The record behind these values is article PMC7862700, “An all-to-all approach to the identification of sequence-specific readers for epigenetic DNA modifications on cytosine”.
